High-throughput results as filed in PubChem BioAssay.
Most compounds without a hit are left out; they make up all but 12% or so of the library.
Sfp PPTase inh = blocks B. subtilis Sfp PPTase activity; Biochemical Sfp PPTase activity, qHTS; Potency, µM, actives largely listed as inhibitors; 310,000 compounds, 3.5% hits; AID 1490;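 further: the enzyme is Sfp with the accession as filed and its product quenches rhodamine fluorescence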
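Fluorescence-quenching assay: 15 nM Sfp-PPTase preincubated 15 min at room temperature with compound, then 5 uM rhodamine-CoA and 12.5 uM BHQ-2-labelled YbbR peptide added. Fluorescence (ex 525/em 598 nm) read at start and after 30 min; difference gives rate.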
JMJD2A Tudor inh = JMJD2A Tudor domain (human) inhibition; AID 504339; AlphaScreen JMJD2A-Tudor / H3K4me3 peptide binding; 390,000 compounds, 4.4% hits; Potency, µM (series often up to 114 µM), actives largely listed as inhibitors; further: nearly all actives have a fitted effect of over 50% in size
L3MBTL1 inh = L3MBTL1 (human) inhibition; Q9Y468; Potency, µM (series often up to 57.1 µM), usual class: inhibitors; AlphaScreen L3MBTL1–H3K9me1 peptide binding; 230,000 compounds, 0.66% hits; AID 485360; further: nearly all actives have a fitted effect of over 60% in size
Target sequence (Q9Y468 whole entry, looked up): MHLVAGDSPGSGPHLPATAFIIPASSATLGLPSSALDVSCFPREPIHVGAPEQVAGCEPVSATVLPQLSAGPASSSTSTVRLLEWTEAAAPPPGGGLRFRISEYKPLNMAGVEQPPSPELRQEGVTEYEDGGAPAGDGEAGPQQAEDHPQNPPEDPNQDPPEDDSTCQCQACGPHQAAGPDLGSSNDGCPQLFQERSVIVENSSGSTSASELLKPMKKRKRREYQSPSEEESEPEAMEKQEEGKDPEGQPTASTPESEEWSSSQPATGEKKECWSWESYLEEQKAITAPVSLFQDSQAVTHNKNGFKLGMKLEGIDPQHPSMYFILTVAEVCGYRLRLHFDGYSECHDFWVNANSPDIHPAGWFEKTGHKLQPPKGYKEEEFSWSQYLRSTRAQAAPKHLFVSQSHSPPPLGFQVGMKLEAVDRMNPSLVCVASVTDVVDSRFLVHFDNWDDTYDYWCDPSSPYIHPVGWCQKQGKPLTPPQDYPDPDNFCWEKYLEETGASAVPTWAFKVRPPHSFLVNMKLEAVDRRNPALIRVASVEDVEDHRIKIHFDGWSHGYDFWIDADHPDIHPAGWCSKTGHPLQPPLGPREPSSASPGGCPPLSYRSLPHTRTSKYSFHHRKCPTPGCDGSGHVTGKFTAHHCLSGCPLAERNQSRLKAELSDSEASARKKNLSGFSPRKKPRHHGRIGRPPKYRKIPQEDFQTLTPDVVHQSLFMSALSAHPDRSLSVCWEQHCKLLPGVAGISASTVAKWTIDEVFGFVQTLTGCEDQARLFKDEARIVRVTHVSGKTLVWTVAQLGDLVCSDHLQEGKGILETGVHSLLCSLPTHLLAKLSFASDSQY
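Read-out is AlphaScreen signal from streptavidin donor and nickel chelate acceptor beads (10 ug/mL final each) bridging L3MBTL1 (50 nM) and biotinylated K9-monomethylated H3(1-15) peptide (75 nM), after 30 min compound exposure at room temperature.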
HP1b binding inh = inhibitors of HP1-beta chromodomain binding to methylated histone tails; P83916; AlphaScreen HP1-beta / biotin-H3K9me3 peptide binding; Potency, µM (titrated, usually from 114 µM), usual class: inhibitors; 390,000 compounds, 0.56% hits; AID 540317; further: nearly all actives have a fitted effect of over 70% in size
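HP1-beta protein (50 nM final) preincubated 30 min at room temperature with biotinylated H3(1-18)K9me3 peptide (50 nM) in PBS pH 7.4, 0.01% Tween-20, then compound added for 30 min. AlphaScreen streptavidin donor/nickel chelate acceptor beads (10 ug/mL final), 30 min dark, luminescence read.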
BAZ2B inh = blocks human BAZ2B; Q9UIF8; AlphaScreen BAZ2B-H3K14Ac peptide displacement; Potency, µM (titrated, usually from 114 µM), usual class: inhibitors; 360,000 compounds, 4.4% hits; further: nearly all actives have a fitted effect of over 60% in size
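BAZ2B 50 nM plus b-H3(5-23)K14Ac 50 nM, PBS pH 7.4/0.01% Tween-20, 30 min RT; compound added (max 110 uM), 30 min RT; streptavidin donor/Ni-chelate acceptor beads 10 ug/mL final, 20 min dark; AlphaScreen read.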
G9a inh = G9a (human) methyltransferase inhibition; G9a H3K9 monomethylation, AlphaScreen, 2 h; AID 504332; Potency, µM (top dose mostly 102 µM), actives largely listed as inhibitors; Q96KQ7; 350,000 compounds, 8.8% hits; further: nearly all actives have a fitted effect of over 75% in size
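Chemiluminescent proximity detection of H3K9 monomethylation, read after 10 min bead incubation in the dark. Reaction: 20 nM G9a, 500 nM biotin-H3K9 peptide, 20 uM SAM cofactor, 2 h, room temperature, following 15 min enzyme-compound preincubation.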
Hits are given with their value; – = inactive; ? = inconclusive; · = no result shown; ! = a repeat was not active; [ ] = another dose, or the depositor's remark. The call rests on the fitted dose curve; in most records, active means well fitted curve in the direction sought with a large enough effect; inconclusive means small, poorly fitted or top-dose-only effect, or another doubt; inactive means no such curve, though single readings can be large; an effect the other way counts as inactive or inconclusive.

SMILES	Sfp PPTase inh	JMJD2A Tudor inh	L3MBTL1 inh	HP1b binding inh	BAZ2B inh	G9a inh
COc1cc(C(=O)Nc2nc(C)c(Cc3ccc4c(c3)OCO4)s2)cc(OC)c1OC	–	?	–	?	–	3.98µM
CCC/C(=N\NC(=O)c1ccc(OC)c(OC)c1)c1ccccc1	–	–	–	–	·	79µM
CCCCC1=CC2=CC(=O)C(C)(OC(=O)c3cnc4ccccc4n3)C(=O)C2=CO1 (stereo unspecified)	79µM!	·	·	·	79µM	?
CCc1nnc2c(Nc3ccc(N(CC)CC)cc3C)nc3ccccc3n12	·	16µM	·	?	32µM	18µM
CN(C)c1ccc(/C=N/n2c(-c3ccccc3Br)n[nH]c2=S)cc1	56µM	14µM	·	–	?	0.71µM
O=C(CCN1C(=O)/C(=C/c2ccccc2)SC1=S)N1CCCCCC1	–	–	·	–	–	–
COc1ccc(-c2nc(SC(C)C(=O)NCC3CCCO3)n[nH]2)cc1 (stereo unspecified)	·	–	–	–	–	15.8µM
Cc1cc(C(=O)NNC(=O)c2c(-c3c(Cl)cccc3Cl)noc2C)no1	–	–	·	–	–	–
Cc1noc(C)c1-c1cccc(-c2nn3c(=O)cc(N4CCNCC4)nc3s2)c1	·	–	·	·	·	·
COc1ccc(CCC(C)NCC(C)c2ccccc2)cc1 (stereo unspecified)	–	–	–	–	–	·
Cc1cc2c(s1)c1cnn(Cc3ccc(Cl)cc3)c(=O)c1n2C	·	44.7µM	·	·	·	·
O=C(CCS(=O)(=O)c1cccc2nsnc12)Nc1ccc(F)cc1	·	–	·	–	–	10µM
CNC(=O)c1[nH]cnc1C(=O)NCC(=O)OCc1ccccc1	–	–	–	–	–	45µM
O=C(c1cccc(F)c1)N1CCC2(CC1)CN(C(c1ccccc1)c1ccccc1)C2	–	·	·	·	·	–[12.7 µM]
C#CCOCCOCCOCCNc1nc(N2CCN(C(=O)Cn3cc(CCCCN)nn3)CC2)nc(N2CCN(C(=O)[C@H]([C@@H](C)CC)n3cc(CCCN=C(N)N)nn3)CC2)n1	·	–	–	–	–	–[2.33 µM]
CC(C)c1ccc(CN(C)C(=O)c2ccc(S(=O)(=O)NCc3ccco3)cc2)cc1	·	?	–	–	?	–[2.33 µM]
O=c1cc(-c2ccccc2)[nH]n1-c1ccccc1	·	?	·	–	·	·
Cc1[nH]n(-c2ccccc2)c(=O)c1C(=O)c1ccc(Cl)cc1	–	50µM	–	–	–	·
COc1ccc(/C=N/Nc2ccc(C(F)(F)F)cc2[N+](=O)[O-])cc1O	–	89µM	–	?	?	?
Cc1noc(C)c1-c1nccc(NC2CC2)n1	–	·	·	·	·	–[0.501 µM]
CC[C@@]12C(=O)N(c3cccc(Cl)c3)C(=O)N1[C@H](c1ccc(Br)cc1)[C@@H]1C(=O)N(C(C)(C)C)C(=O)[C@@H]12	·	79µM	–	–	–	–[2.33 µM]
COc1ccc(OCC(=O)N2CCN(c3cccc(Cl)c3)CC2)cc1	–	–	·	–	–	–
CC1=C(C)CC2(SC1)C(=O)N(c1ccccc1)N=C2N (stereo unspecified)	–	–	·	–	–	–
COc1ccc(NC(=O)C2CCC(CNS(=O)(=O)c3ccc(Br)s3)CC2)cc1OC (stereo unspecified)	·	–	·	–	–	–
COc1ccc(CN2CCN(C(=O)c3ccco3)CC2)cc1	–	–	–	–	–	–
SMILES	Sfp PPTase inh	JMJD2A Tudor inh	L3MBTL1 inh	HP1b binding inh	BAZ2B inh	G9a inh
Cc1[nH]c2ccccc2c1SCCNC(=O)c1ccc(F)cc1	·	?	·	–	–	–
Cc1ccc(CN2COc3c(Cl)cc4c(-c5ccccc5)cc(=O)oc4c3C2)cc1	·	–	·	–	–	–
C[C@H]1CN([C@@H](C)CO)C(=O)Cc2cc(NC(=O)CCN3CCOCC3)ccc2O[C@@H]1CN(C)Cc1ccc(Oc2ccccc2)cc1	·	45µM	–	–	·	·
COc1ccccc1NC(=O)Cc1nnc(SCC(=O)Nc2ccccc2F)n1C	–	11.2µM	·	–	–	–
Cc1ccc(CSc2nc3c(c(=O)[nH]c(=O)n3C)n2CCC(C)C)cc1	–	–	·	–	–	–
Cc1ccnc(NS(=O)(=O)c2ccc(NC(=O)Cc3ccc(Br)cc3)cc2)n1	–	–	·	–	–	–
O=S(=O)(c1ccc2c(c1)OCCO2)N1CCN(S(=O)(=O)c2ccccc2Cl)CC1	·	–	·	·	·	·
O=C(NC(=S)Nc1cccc([N+](=O)[O-])c1)c1ccccc1	44.7µM	–	–	–	–	–
CCc1cccc(N(C(=O)c2csnn2)C(C(=O)NC(C)(C)C)c2ccncc2)c1 (stereo unspecified)	–	56µM	–	–	?	–
COc1ccc([N+](=O)[O-])cc1NC(=S)NC(NC(C)=O)C(Cl)(Cl)Cl (stereo unspecified)	–	–	–	–	–	39.8µM
COC(=O)c1scc(-c2ccc(C)cc2)c1S(=O)(=O)Nc1ccc(N(C)C)cc1	·	?	·	?	8.9µM	?
COc1ccc(CC(=O)NNC(=O)CSc2nnc(C)n2-c2ccccc2)cc1	–	–	–	–	–	?
Cc1cc(N2CCN(C)CC2)nc2ccc(NC(=S)NCCC(C)C)cc12	–	?	·	–	?	50µM
O=C(O)c1cccc(Cn2c(Cl)c(/C=N/Nc3ccccc3)sc2=O)c1	8.9µM	?	·	–	25µM	13µM
OCCCN1CCN(CCOc2ccccc2-c2ccccc2)CC1	–	–	–	–	–	–
Cc1cc(=O)[nH]c(/N=C(\N)Nc2cccc3ccccc23)n1	–	?	–	–	56µM	79µM
COc1ccc(-c2nc3cnc(N4CCN(C)CC4)nc3n(CCC#N)c2=O)cc1	–	·	·	·	·	–[12.7 µM]
Cc1cc(O)c(/C=N/Nc2ccc(F)cc2)c(=O)o1	79µM	?	–	–	–	4.5µM
Cc1cc(Cl)ccc1NNC(=O)CCc1ccccc1	–	–	?	–	–	28µM
O=S(=O)(c1ccccc1Cl)N1CCN(c2nc(-c3cccs3)nc3ccccc23)CC1	·	–	·	–	·	·
CCOc1ccc(C(=O)NCCc2sc(-c3ccc(F)cc3)nc2C)cc1	·	–	·	–	–	–
CN(CC(=O)Nc1ncn[nH]1)S(=O)(=O)c1ccc(Cl)cc1	–	?	·	–	50µM	89µM
O=C(c1cnc(Cl)c(Cl)c1)N1CCC(Cc2ccccc2)CC1	–	–	–	–	–	–
Cc1cccc(Oc2coc3cc(O)ccc3c2=O)c1	–	–	·	–	–	?
CSc1nc2sc3c(c2c(=O)n1C1CCCCC1)CCN(C)C3	–	–	–	–	–	50µM
SMILES	Sfp PPTase inh	JMJD2A Tudor inh	L3MBTL1 inh	HP1b binding inh	BAZ2B inh	G9a inh
Cc1occc(=O)c1OCc1ccccc1	–	–	–	–	?	–
Cn1nnnc1SCCCNCc1cc(Cl)ccc1OCc1ccccc1	·	–	·	–	–	–
Cn1cnnc1SCC(=O)NCCC1=CCCCC1	·	–	–	–	·	·
CCC1CCc2c(c3ccccc3[nH]c2=O)O1 (stereo unspecified)	–	–	–	–	–	–
CC(C)(O)CN(CCCNC(=S)Nc1ccccc1)C(=S)Nc1ccccc1	·	–	·	–	·	·
COc1ccc(C(CCN2CCCCC2)c2c(OC)cc(OC)c3c(-c4ccccc4)cc(=O)oc23)cc1 (stereo unspecified)	–	?	·	–	–	–[12.7 µM]
Nc1nc(-c2ccc(Cl)cc2)nc(-c2ccc(Cl)cc2)n1	–	–	·	–	–	–
